In all, about 18,000 sequences were measured (“TetR repression strength (sort-seq, GFP reporter)”: median about 0.23, highest 2% from about 0.68 on). For the sample, the highest values were picked, then their nearest neighbours and some sequences at random.

Sequence of TetR (class B, Tn10) (P04483 whole entry): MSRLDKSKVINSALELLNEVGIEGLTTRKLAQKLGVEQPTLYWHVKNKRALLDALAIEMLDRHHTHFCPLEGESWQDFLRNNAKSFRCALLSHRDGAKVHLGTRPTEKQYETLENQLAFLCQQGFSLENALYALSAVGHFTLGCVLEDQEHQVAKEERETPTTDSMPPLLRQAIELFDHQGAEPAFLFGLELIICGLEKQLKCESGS

The target of the assay is TetR (class B, Tn10) (UniProt P04483). In words: TetR repression strength (sort-seq, GFP reporter) (relative to tetO2 = 1); higher = stronger repression. Particulars: E. coli. In short, it runs like this:
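Repression strength is the top bin index plus one minus the read-weighted mean bin, relative to the unaltered operator's value. A low-copy library in E. coli SIG10-MAX randomized eight operator positions between a constitutive promoter and sfGFP, with TetR expressed constitutively; cells grew 5 h at 37 °C in LB with 50 µg/mL chloramphenicol and 10^6 were FACS-sorted into 13 bins that were each Illumina-sequenced. Three independent transformations were averaged, keeping only members with ≥30 reads in all replicates and CV ≤0.5.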
Take TCCCAGCAAGTAGGGGAGA: the TetR repression strength turned out to be 0.289. The result for TCCCATACAGTGAGTGAGA reads 0.176; that for TCCCTTTCAGTAGAGGAGA, 1.01. The result for TCCCCATCAGTCCTCGAGA reads 0.327; that for TCCCTATCAGTGCTAGAGA, 0.841; that for TCCCAATGAGTAGGGGAGA, 0.0811.

For TCCCGCAGAGTTAGAGAGA, the TetR repression strength worked out at 0.5. The result for TCCCGAGGAGTTAAGGAGA reads 0.295; that for TCCCGATCAGTGATGGAGA, 0.482. With TCCCGATAAGTGATAGAGA the figure was 0.733; with TCCCCAGGAGTCCGGGAGA, 0.332; with TCCCACGCAGTAGGGGAGA, 0.689. The result for TCCCGGCTAGTTAGCGAGA reads 0.485; that for TCCCCACTAGTAAATGAGA, 0.726; that for TCCCAGCAAGTATGCGAGA, 0.282.

Sequence TCCCGGTTAGTCTTGGAGA showed a TetR repression strength of 0.317.

With TCCCGCTGAGTGCCAGAGA, the TetR repression strength came out at 0.341. With TCCCCTTAAGTACAGGAGA the figure was 0.72. TCCCGATAAGTGGCCGAGA registered a TetR repression strength of 0.171. With TCCCTATCAGTACGTGAGA the figure was 0.349; with TCCCGTGGAGTTGACGAGA, 0.0573; with TCCCATCTAGTTGGAGAGA, 0.371. The result for TCCCGGTAAGTGATAGAGA reads 0.609. With TCCCATGGAGTTCGAGAGA the figure was 0.0732; with TCCCATACAGTTGGAGAGA, 0.37; with TCCCCGTAAGTTCCTGAGA, 0.231.

For TCCCTATCAGTCCGAGAGA, the TetR repression strength was 0.324.

For the sequence TCCCAATCAGTTATCGAGA, the TetR repression strength was determined as 0.468.

Sequence TCCCCAGGAGTGGCTGAGA yielded a TetR repression strength of 0.0764. For TCCCGATAAGTTTACGAGA, the TetR repression strength worked out at 0.495. In turn, TCCCGTCGAGTGTCAGAGA had a TetR repression strength of 0.263.

In turn, TCCCAATCAGTGAGTGAGA returned a TetR repression strength of 0.701. With TCCCGGACAGTGAGAGAGA the figure was 0.246; with TCCCCCAGAGTCGACGAGA, 0.84. The result for TCCCAGGCAGTTGACGAGA reads 0.698. Sequence TCCCAGGGAGTTGACGAGA yielded a TetR repression strength of 0.0614. Consider TCCCACCCAGTCAATGAGA, for which the TetR repression strength is 0.783.

On to TCCCGGTCAGTGACCGAGA, for which the TetR repression strength turned out to be 0.715. With TCCCTATCAGTGACCGAGA the figure was 0.944; with TCCCATCTAGTATCTGAGA, 0.199. With TCCCGATCAGTGATAGAGA the figure was 0.778; with TCCCTACAAGTGTTTGAGA, 0.295.

TCCCAGGAAGTCAGGGAGA yielded a TetR repression strength of 0.235. With TCCCAGTCAGTGACAGAGA the figure was 0.416.

The sequence TCCCTCAGAGTGCTGGAGA yielded a TetR repression strength of 0.475.

Regarding TCCCCGTGAGTCGATGAGA, the TetR repression strength was 0.313. For TCCCTAACAGTTACAGAGA, the TetR repression strength turned out to be 0.203.

For the sequence TCCCGTCTAGTTCTGGAGA, the TetR repression strength came to 0.687.

Consider TCCCGGGCAGTTCAAGAGA, for which the TetR repression strength was found to be 0.417. For the sequence TCCCCTGGAGTCGTGGAGA, the TetR repression strength came out at 0.258. The result for TCCCTATAAGTTGTGGAGA reads 0.201. Turning to TCCCTCCGAGTCATCGAGA, the TetR repression strength amounted to 0.264. TCCCTAGCAGTGTTTGAGA registered a TetR repression strength of 0.369. The result for TCCCTATCAGTCGCCGAGA reads 0.455; that for TCCCAGTCAGTCGGGGAGA, 0.776. The result for TCCCTTAAAGTACACGAGA reads 0.377; that for TCCCGTTCAGTGCTCGAGA, 0.442. The result for TCCCAGGGAGTACTCGAGA reads 0.275; that for TCCCTTTGAGTAAGGGAGA, 0.152.

With TCCCGCTCAGTTGGGGAGA, the TetR repression strength was found to be 0.186. For TCCCGTCTAGTACTCGAGA, the TetR repression strength was determined as 0.262.

As for TCCCACTCAGTGCCAGAGA, the TetR repression strength was found to be 0.287. The result for TCCCGTGAAGTCGCTGAGA reads 0.168.

For the sequence TCCCGTTGAGTCGATGAGA, the TetR repression strength came to 0.335. In the case of TCCCAGGTAGTGGCGGAGA, the TetR repression strength turned out to be 0.176. As to TCCCGGTTAGTTAGCGAGA, the TetR repression strength is 0.363.

Turning to TCCCTATAAGTCAGTGAGA, the TetR repression strength was found to be 0.427. Regarding TCCCGACTAGTTAGCGAGA, the TetR repression strength came to 0.682.

With TCCCTAACAGTGACAGAGA, the TetR repression strength turned out to be 0.559. The result for TCCCCTAGAGTGGTAGAGA reads 0.634. Sequence TCCCGCTAAGTAAGTGAGA had a TetR repression strength of 0.00864. With TCCCTAGCAGTGATAGAGA the figure was 0.858. The result for TCCCGCTCAGTGCCTGAGA reads 0.348; that for TCCCAGCCAGTTTTGGAGA, 0.298. With TCCCTTTCAGTTATAGAGA the figure was 0.649.

In turn, TCCCAGACAGTGCTCGAGA had a TetR repression strength of 0.855. The result for TCCCAAGCAGTGACAGAGA reads 0.432.

In turn, TCCCTTTCAGTCATCGAGA showed a TetR repression strength of 0.53. TCCCGCTGAGTAATGGAGA registered a TetR repression strength of 0.218.

The sequence TCCCAATCAGTGAATGAGA showed a TetR repression strength of 0.603. For the sequence TCCCGTCGAGTTAGTGAGA, the TetR repression strength stood at 0.366.

In the case of TCCCAACCAGTCCCGGAGA, the TetR repression strength worked out at 0.12. The result for TCCCGAGGAGTGCTCGAGA reads 0.126; that for TCCCTTTAAGTGCACGAGA, 0.207; that for TCCCTGTTAGTTTGAGAGA, 0.856. The result for TCCCTGCTAGTTAGGGAGA reads 0.181; that for TCCCTTTTAGTGGTGGAGA, 0.212. The result for TCCCCGTCAGTGCGCGAGA reads 0.229.

Turning to TCCCGTGCAGTAACAGAGA, the TetR repression strength turned out to be 0. The result for TCCCGCTAAGTCCGGGAGA reads 0.188; that for TCCCGGGGAGTGCAGGAGA, 0.176.

Turning to TCCCTCGCAGTGGATGAGA, the TetR repression strength amounted to 0.323. With TCCCCCAGAGTTAACGAGA the figure was 0.207.

TCCCAATAAGTGATTGAGA registered a TetR repression strength of 0.408. With TCCCTCCTAGTCTCCGAGA the figure was 0.394; with TCCCGGCCAGTTGTTGAGA, 0.199; with TCCCGATCAGTGGCCGAGA, 0.565.

With TCCCCAGGAGTATCGGAGA, the TetR repression strength came to 0.

TCCCCTGCAGTATTAGAGA returned a TetR repression strength of 0.211. TCCCAAGGAGTGGTAGAGA: the TetR repression strength is 1.18. With TCCCGGGGAGTTAATGAGA the figure was 0.944; with TCCCTTTAAGTCGACGAGA, 0.285; with TCCCGGACAGTCATCGAGA, 0.216. The result for TCCCTTGTAGTCATGGAGA reads 0.687; that for TCCCGTGCAGTGCTAGAGA, 0.38; that for TCCCAGTAAGTCAGAGAGA, 0.066. In turn, TCCCTATCAGTGCCTGAGA showed a TetR repression strength of 0.467.

(Values after a collection of fitness landscapes (doi:10.1038/s41467-024-54723-y).)
